For eight compounds, outcome and Potency results are on record in PubChem BioAssay (Tox21).

Assay [1] is described as follows: qHTS RealTime-Glo MT Cell Viability Assay in HEK293 cells - 0 hour (AID 1224880). Note: top concentration of the series differs between compounds; nearly all actives have a fitted effect of over 45% in size. Put shortly: (§1)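 Cells were seeded together with NanoLuc luciferase and a prosubstrate that viable cells reduce to a luciferase substrate. After a 5 h incubation at 37 C/5% CO2, compounds were added and luminescence was measured repeatedly during 40 h of treatment.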
Assay [2] can be described thus: A CellTox Green Cytotoxicity Assay to monitor cytotoxicity in HEK293 cells - 32 hour (AID 1224881). Note: nearly all actives have a fitted effect of over 40% in size. In outline: (§2)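 Nonlytic real-time cytotoxicity: HEK293 + CellTox Green reagent plated, 5 h preincubation, pintool compound addition (23 nL in DMSO), 37 C for 40 h, fluorescence measured at successive time points.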
The nature of assay [3]: A CellTox Green Cytotoxicity Assay to monitor cytotoxicity in HepG2 cells - 0 hour (AID 1224882). Note: nearly all actives have a fitted effect of over 35% in size. Put shortly: (§3)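 Read-out is fluorescence of a cyanine dye excluded from live cells that stains DNA of dead HepG2 cells, with signal proportional to cytotoxicity. Plates were read at 0, 8, 16, 24, 32 and 40 h after compound addition.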
Assay [4] is described as follows: A CellTox Green Cytotoxicity Assay to monitor cytotoxicity in HepG2 cells - 32 hour (AID 1224883). Note: nearly all actives have a fitted effect of over 50% in size. In outline:
as §3

A short description of assay [5]: A CellTox Green Cytotoxicity Assay to monitor cytotoxicity in HEK293 cells - 8 hour (AID 1224884). Note: nearly all actives have a fitted effect of over 35% in size. Put shortly: as §2
The nature of assay [6]: qHTS RealTime-Glo MT Cell Viability Assay in HepG2 cells - 16 hour (AID 1224885). Note: nearly all actives have a fitted effect of over 50% in size. Put shortly:
(§4)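 Viability was tracked continuously by NanoLuc luminescence from prosubstrate reduced by living HepG2 cells, at successive time points over 40 h of compound exposure. Cells with reagent were preincubated 5 h at 37 °C before compound addition.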
For orientation: qHTS replaces the single test concentration by a dilution series.

Assay [7] is described as follows: qHTS RealTime-Glo MT Cell Viability Assay in HEK293 cells - 24 hour (AID 1224886). Note: top concentration of the series differs between compounds; nearly all actives have a fitted effect of over 50% in size. In outline: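 Viability tracked continuously by luminescence as live cells reduce a prosubstrate for NanoLuc; HEK293 cells preincubated 5 h, compound-treated at 37 C, and read at 0, 8, 16, 24, 32 and 40 h.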
Assay [8] can be described thus: qHTS RealTime-Glo MT Cell Viability Assay in HEK293 cells - 8 hour (AID 1224887). Note: top concentration of the series differs between compounds; nearly all actives have a fitted effect of over 50% in size. In outline:
as §1

A short description of assay [9]: A CellTox Green Cytotoxicity Assay to monitor cytotoxicity in HEK293 cells - 16 hour (AID 1224888). Note: nearly all actives have a fitted effect of over 35% in size. Put shortly:
as §2

Assay [10] in a line: qHTS RealTime-Glo MT Cell Viability Assay in HepG2 cells - 0 hour (AID 1224889). Note: nearly all actives have a fitted effect of over 50% in size. In outline:
as §4

The nature of assay [11]: A CellTox Green Cytotoxicity Assay to monitor cytotoxicity in HepG2 cells - 8 hour (AID 1224890). Note: nearly all actives have a fitted effect of over 45% in size. In outline: as §3
Assay [12] in a line: qHTS assay to identify small molecule antagonists of the estrogen receptor alpha (ER-alpha) signaling pathway using the BG1 cell line in the presence of 0.1 nM 17-beta-estradiol - cell viability counter screen (AID 1259241). Note: nearly all actives have a fitted effect of over 40% in size. Put shortly:
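Cytotoxicity counter-screen: live-cell protease activity measured by fluorescence (30 min reagent step) in the same wells. Cells were VM7Luc4E2 with endogenous ER-alpha and ERE-driven luciferase, treated 22 hr at 37C alongside 0.1 nM 17beta-estradiol final.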

Assay [13] is described as follows: qHTS assay to identify small molecule antagonists of the androgen receptor (AR) signaling pathway using the MDA cell line in the presence of 0.5 nM R1881 - cell viability counter screen (AID 1259242). Note: nearly all actives have a fitted effect of over 45% in size. Put shortly: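 Counter screen for cytotoxicity run in the same wells as the AR antagonist reporter screen: MDA-kb2 cells were treated 16 hr with test compounds and 0.5 nM R1881, then live-cell protease activity was measured by fluorescence.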

Assay [14] can be described thus: qHTS assay to identify small molecule HDAC inhibitors (AID 1259364). Note: nearly all actives have a fitted effect of over 45% in size. Note: potency is the fitted concentration of half-maximal effect. Put shortly:
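Luminescence from a cell-permeant luminogenic class I/II HDAC substrate reports endogenous deacetylase activity in intact HCT-116 cells treated with compounds for 2 h.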

The nature of assay [15]: qHTS assay to identify small molecule HDAC inhibitors - cell viability counter screen (AID 1259365). In outline: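 CellTiter-Glo luminescence (30 min, room temperature) reported viability after a 2 h compound exposure at 37 C. Cells: wild-type HCT-116, 1,500 per well, seeded the night before.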
The nature of assay [16]: qHTS assay to identify small molecule agonists of the sonic hedgehog signaling (Shh) pathway - cell viability counter screen (AID 1259366). Note: nearly all actives have a fitted effect of over 50% in size. In outline:
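Cytotoxicity counter screen: CellTiter-Fluor reagent added after 23 h compound exposure, then 1 h at 37C and fluorescence read. Cells were 3T3 Gli1-Luc, seeded 2,000 per well and dosed 4 h post-plating.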

A short description of assay [17]: qHTS assay to identify small molecule antagonists of the sonic hedgehog signaling (Shh) pathway - cell viability counter screen (AID 1259367). Note: nearly all actives have a fitted effect of over 55% in size. Put shortly:
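Cells: 3T3 Gli1-Luc, 2,000/well, 4 hr pre-incubation. Compounds in DMSO, then conditioned medium. Incubation 24 hr, 37C, 5% CO2. CellTiter-Fluor at 23 hr, 1 hr, fluorescence.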

The target of assay [18] is Estrogen receptor (Homo sapiens) (UniProt P03372). Description: qHTS assay to identify small molecule antagonists of the estrogen receptor alpha (ER-alpha) signaling pathway using the BG1 cell line in the presence of 0.1 nM 17-beta-estradiol (AID 1259244). Note: nearly all actives have a fitted effect of over 50% in size. Put shortly: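 Cells: VM7Luc4E2, endogenous ER-alpha, 4x ERE-luc stable. Pre-culture 5 d, phenol red-free, charcoal-stripped FBS. Plated 24 h, compound + E2 0.1 nM final, 22 h 37C/5% CO2. Readout ONE-Glo luminescence.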
Chain of Estrogen receptor (Homo sapiens) (P03372 whole entry, looked up): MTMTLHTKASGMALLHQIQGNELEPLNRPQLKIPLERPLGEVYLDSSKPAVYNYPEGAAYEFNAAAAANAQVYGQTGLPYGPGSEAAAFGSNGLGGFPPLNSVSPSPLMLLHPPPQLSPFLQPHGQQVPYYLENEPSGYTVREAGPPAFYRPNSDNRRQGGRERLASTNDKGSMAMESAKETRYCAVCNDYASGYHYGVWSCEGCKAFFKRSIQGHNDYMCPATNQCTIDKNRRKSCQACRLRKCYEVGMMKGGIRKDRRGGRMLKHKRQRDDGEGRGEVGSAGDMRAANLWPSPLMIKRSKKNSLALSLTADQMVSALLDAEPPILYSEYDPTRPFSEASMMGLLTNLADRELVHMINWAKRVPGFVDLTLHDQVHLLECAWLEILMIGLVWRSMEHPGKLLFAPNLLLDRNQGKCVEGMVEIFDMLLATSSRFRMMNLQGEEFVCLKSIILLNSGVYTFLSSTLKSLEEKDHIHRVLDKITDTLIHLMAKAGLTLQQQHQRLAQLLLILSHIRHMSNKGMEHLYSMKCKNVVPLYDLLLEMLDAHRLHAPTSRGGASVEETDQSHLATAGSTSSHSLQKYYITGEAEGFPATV

Assay [19] can be described thus: qHTS assay to identify small molecule phospholipidosis (PLD) inducers (AID 1259344; active = well fitted curve in the direction sought with a large enough effect; an effect the other way counts as inactive or inconclusive). Put shortly:
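Phospholipidosis is scored by imaging LipidTOX-stained pits in HepG2 cells exposed to compound for 24 h at 37 C; pit counts and integrated intensities per well and per cell serve as outputs.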

Inconclusive results are not listed. The source made the active and inactive calls. Unless noted, calls come from the whole dose curve; as a rule, active = well fitted curve in the direction sought with a large enough effect in the repeat runs; inconclusive = weak or mixed curves; inactive = no such curve, though single readings can be large; an effect the other way counts as inactive or inconclusive.

Take `CC(C)(C)C(=O)C(Cl)Cl`: the call in assay [1], in assay [3], in assay [10], in assay [12] and in [15] was inactive. Also, the Potency entry in assay [2], in assay [4], in assay [5], in [6], in assay [7] and in assay [8] was “inactive” throughout. For the same compound, the Potency result in [9], in assay [11], in [13], in assay [14], in [16] and in [17] was “inactive” throughout.

As to `COC1=CC(=O)O[C@@H](/C=C/c2ccccc2)C1`, the call in [1], in [3], in assay [10], in assay [12] and in assay [15] was inactive. The Potency result in assay [2], in [4], in assay [5], in [6], in [7] and in [8] was “inactive” throughout. Further, the Potency result in assay [9], in [11], in assay [13], in assay [16] and in assay [17] was “inactive” throughout. Moreover, the Potency in [14] is 24.7 µM (active).

Take `CCCCCCCC(=O)Cl`: the compound was classed as inactive in [1], in assay [3], in assay [10] and in [12]. The Potency result in assay [2], in assay [4], in assay [5], in [6], in [7] and in [8] was “inactive” in each case. For the same compound, the Potency result in assay [9], in assay [11], in assay [13], in [18], in [14] and in assay [16] was “inactive” each time. Also, in assay [17], the Potency entry was “inactive”.

For the compound `COc1cc(CCN)cc(OC)c1OC`, the result in assay [1], in [3], in assay [10], in assay [12] and in assay [15] was inactive. Besides, the Potency entry in [2], in assay [4], in [5], in assay [6], in [7] and in assay [8] was “inactive” throughout. Moreover, the Potency entry in assay [9], in [11], in [13], in [19], in assay [14] and in [16] was “inactive” throughout. Moreover, in [17], the Potency result is “inactive”.

Take `CCCCCCCCBr`: the call in [1], in assay [3], in [10], in assay [12] and in [15] was inactive. Moreover, the Potency result in [2], in assay [4], in assay [5], in assay [6], in assay [7] and in assay [8] was “inactive” in each case. For the same compound, the Potency result in assay [9], in [11], in [13], in assay [14], in assay [16] and in assay [17] was “inactive” each time.

On to `O=c1[nH]c2ccccc2o1`, for which the call in assay [1], in [3], in assay [10], in [12] and in [15] was inactive. In addition, the Potency result in [2], in assay [4], in assay [5], in assay [6], in assay [7] and in assay [8] was “inactive” each time. The Potency result in assay [9], in [11], in [13], in [16] and in [17] was “inactive” throughout.

As for `NCC1(CC(=O)O)CCCCC1`, the result in assay [1], in assay [3], in assay [10], in [12] and in [15] was inactive. The Potency entry in assay [2], in assay [4], in [5], in assay [6], in [7] and in assay [8] was “inactive” in each case. Further, the Potency entry in assay [9], in [11], in assay [13], in [19], in assay [14] and in [16] was “inactive” throughout. The Potency entry in [17] is “inactive”.

`COc1ccc2c(C(=O)c3ccc(Cl)cc3)c(C)n(CC(=O)O)c2c1`: the compound was called inactive in assay [1], in assay [3], in assay [10], in assay [12] and in assay [15]. Further, the Potency entry in [2], in assay [4], in assay [5], in assay [6], in assay [7] and in assay [8] was “inactive” throughout. Further, the Potency result in assay [9], in assay [11], in assay [13], in [19], in [14] and in assay [16] was “inactive” each time. In addition, in assay [17], the Potency entry is “inactive”.
